# This is a sample that favours compounds with a hit; in the whole collection about 2.3% have one here.
# Rtt109 Vps75 – inhibitors of Candida albicans Rtt109/Vps75 histone acetyltransferase. AID 540336. inhibition, % at 34.9 µM. hit rate 0.16% among 330,000. Q5AAJ8. purified Rtt109/Vps75, ThioGlo CoA-SH fluorescence, 4 h;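 active = inhibition of at least 50% in every replicate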
# DENV2 CPE – inhibitors of DENV2 cytopathic effect; CPE inhibition, % at 9.99 µM; DENV2-infected cells, cytopathic effect rescue, plate reader; hit rate 1.7% among 350,000; AID 651640; in the data active = CPE inhibition above about 20%, passing the limit was not always enough; tested in BHK-21 cells
# SIRT5 block – blocks human SIRT5 desuccinylation of peptide; Purified SirT5, succinyl-peptide AMC, trypsin-coupled fluorescence; inhibition, % at 15 µM; hit rate 1.1% among 330,000; Q9NXA8; in the data active = inhibition above about 15%
# ERp5 inh – ERp5 (human) disulfide isomerase inhibition; inhibition, % at 9.99 µM; ERp5 insulin aggregation, absorbance 650 nm, 90 min; Q15084; hit rate 0.05% among 350,000;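 active = mean replicate inhibition above about 25%, with every replicate also reaching it, limit read from the data, passing the limit was not always enough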
# PDI turbidity – inhibitors of human protein disulfide isomerase; PDI insulin aggregation turbidity, A650, 90 min; P07237; hit rate 0.052% among 350,000; AID 588391; inhibition, % at 10 µM;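 active = mean inhibition across replicates of 30% or more, whatever share of single replicates reach that level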
# Target sequence (P07237 whole entry, looked up): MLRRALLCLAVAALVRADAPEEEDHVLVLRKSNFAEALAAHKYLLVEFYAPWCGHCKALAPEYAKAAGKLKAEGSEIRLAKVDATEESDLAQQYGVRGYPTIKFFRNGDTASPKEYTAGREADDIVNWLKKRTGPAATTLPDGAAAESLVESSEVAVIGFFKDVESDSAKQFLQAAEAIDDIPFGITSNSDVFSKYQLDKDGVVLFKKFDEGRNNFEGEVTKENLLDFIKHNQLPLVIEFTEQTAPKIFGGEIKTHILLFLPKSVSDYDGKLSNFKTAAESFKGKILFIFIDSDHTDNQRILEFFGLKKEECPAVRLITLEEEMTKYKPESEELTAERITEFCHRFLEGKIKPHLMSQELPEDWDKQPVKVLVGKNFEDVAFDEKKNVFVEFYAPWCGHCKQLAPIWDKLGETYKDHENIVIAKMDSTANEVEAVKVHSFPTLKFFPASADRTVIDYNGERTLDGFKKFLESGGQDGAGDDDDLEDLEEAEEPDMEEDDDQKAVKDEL
# Hits are given with their value; i = inactive; ? = inconclusive; nt = no result shown; + = active, no number; ! = a repeat was not active.
SMILES,Rtt109 Vps75,DENV2 CPE,SIRT5 block,ERp5 inh,PDI turbidity
CCCS(=O)(=O)c1c(S(=O)(=O)CCC)c2c(N)cccn2c1C(=O)c1ccc(OC)cc1,i,i,16,i,i
COc1ccc(CN2CCC[C@]3(N[C@H](c4ccc(OC)cc4)[C@@H]4C(=O)N(Cc5ccccc5)C(=O)[C@@H]43)C2=O)cc1,nt,i,i,i,i
CCOc1cccc(SCc2noc(C(=O)NCCOC)c2C(=O)O)c1,i,i,nt,i,i
COc1ccc(C#Cc2ccc([C@H]3[C@H]4CN(C(C)=O)CC(=O)N4[C@H]3CO)cc2)cc1,nt,?,i,i,nt
N#C[C@H]1[C@@H](c2ccc(C#CC3CCCCC3)cc2)[C@@H](CO)N1C(=O)Cc1ccccn1,nt,i,i,i,nt
Cc1noc(C)c1S(=O)(=O)Nc1ccc2c(c1)CC(=O)N([C@H](C)CO)C[C@H](C)[C@H](CN(C)Cc1ccncc1)O2,nt,i,20,i,nt
CC(C)c1ccc(NC(=O)[C@H](NC(=O)[C@@H]2Cc3ccccc3CN2)c2ccccc2)cc1,i,57,i,i,i
NC(=O)[C@@H]1CC2(CC(c3cccc(NC(=O)COc4ccc(Cl)cc4)c3)=NO2)CN1C(=O)c1ccccc1 (stereo not given in full),i,66,i,i,i
COCCOC(=O)N1C(=O)[C@@]2(c3cc(C#CCC(C(=O)OC)C(=O)OC)ccc31)[C@H](c1ccccc1OCCO)N1[C@H](c3ccccc3)[C@H](c3ccccc3)OC(=O)[C@H]1[C@@H]2C(=O)NC[C@H](O)c1ccccc1,nt,30.5,16.2,i,nt
CC=Cc1ccc2n(c1=O)C[C@@H]1[C@@H](CO)[C@H](C(=O)N3CCc4ccccc4C3)[C@H]2N1Cc1cocn1 (mixture of isomers),nt,i,i,i,nt
COc1ccccc1Cn1c(=S)[nH]c2cc(C(=O)N3CC(C)CC(C)C3)ccc2c1=O (stereo not given),nt,22,i,i,i
C[C@@H]1CN([C@@H](C)CO)C(=O)c2cccc(NS(C)(=O)=O)c2O[C@H]1CN(C)Cc1ccncc1,nt,i,i,i,nt
COc1ccc(S(=O)(=O)Nc2ccc3c(c2)C(=O)N([C@H](C)CO)C[C@@H](C)[C@H](CN(C)S(=O)(=O)c2cccs2)O3)cc1,nt,i,i,i,nt
Nc1ccc(-c2c3ccc(=O)cc-3oc3cc(O)ccc23)cc1C(=O)O,i,i,19,i,i
COc1ccc(S(=O)(=O)Nc2ccc3c(c2)C(=O)N([C@H](C)CO)C[C@@H](C)[C@H](CN(C)S(=O)(=O)c2ccc(Cl)cc2)OCCCC[C@H](C)O3)cc1,nt,i,20,i,nt
COCCOC(=O)N1C(=O)[C@@]2(c3ccccc31)[C@H](C(=O)N1CCN(c3ncccn3)CC1)[C@H]1C(=O)O[C@H](c3ccccc3)[C@H](c3ccccc3)N1[C@@H]2c1ccccc1OCCO,nt,i,15.6,i,nt
COc1ccccc1CNc1nc2cc(-c3ccc(OC)c(OC)c3)sc2c(=O)n1C,nt,i,20,i,i
Cc1ccc(S(=O)(=O)Nc2ccc3c(c2)C(=O)N([C@H](C)CO)C[C@@H](C)[C@H](CN(C)Cc2ccc(Cl)c(Cl)c2)OCCCC[C@H](C)O3)cc1,nt,i,19,i,nt
CNC[C@H]1Oc2ncc(Br)cc2C(=O)N([C@H](C)CO)C[C@H]1C,nt,i,i,i,nt
CC(=O)NCCOc1cccc2ccccc12,i,nt,nt,nt,i
CCS(=O)(=O)N1CCCCN2[C@H](C1)[C@@H](c1ccc(-c3ccccc3)cc1)[C@@H]2CO,nt,i,16,i,nt
CCCN1[C@H](C(=O)NCC)[C@@H](CO)[C@@H]2Cn3c(ccc(/C=C/c4ccccc4)c3=O)[C@@H]21,nt,i,i,i,nt
C[C@H]1CN([C@@H](C)CO)C(=O)c2cc(NC(=O)C3CC3)ccc2O[C@@H]1CN(C)Cc1ccccc1,nt,i,i,i,nt
N#C[C@H]1[C@H](c2ccc(C#CC3CCCCC3)cc2)[C@@H](CO)N1C(=O)Cc1ccccn1,nt,87,i,i,nt
COc1ccc(OC)c(NC(=O)C2CCN(C(=O)c3cccs3)CC2)c1,nt,i,22,i,i
CCCNC(=O)N1C[C@H](O)COC[C@H]2O[C@H](CC(=O)N3CCCCC3)CC[C@@H]21,nt,i,i,i,nt
O=C(COc1ccccc1)Nc1ncn[nH]1,i,i,30,i,i
COC(=O)CC(=O)O[C@H]1C=C[C@@H](NC(=O)OC(C)(C)C)C1,i,i,i,i,i
CCOC(=O)CC1C(=O)NCCN1C1CCCC1 (stereo not given),i,i,20,i,i

# Source: PubChem BioAssay
